# Article PMC7862700, “An all-to-all approach to the identification of sequence-specific readers for epigenetic DNA modifications on cytosine”
# Assays:
# Assay in all cases: DAPPL (digital affinity profiling via proximity ligation, sequencing); 10 mM Tris-HCl pH 7.5, 50 mM NaCl, 1 mM DTT, 4% glycerol, room temperature, 30 min; GST-TFs on glutathione beads, 16-mer random dsDNA library, 0.1% formaldehyde crosslink after washing; high values mean tight binding
# FLI1 = target: T1, FLI1 (Homo sapiens, UniProt Q01543 1-452); settings: protein: recombinant; tags: N-terminal GST; dsDNA, one strand shown
# T1 sequence: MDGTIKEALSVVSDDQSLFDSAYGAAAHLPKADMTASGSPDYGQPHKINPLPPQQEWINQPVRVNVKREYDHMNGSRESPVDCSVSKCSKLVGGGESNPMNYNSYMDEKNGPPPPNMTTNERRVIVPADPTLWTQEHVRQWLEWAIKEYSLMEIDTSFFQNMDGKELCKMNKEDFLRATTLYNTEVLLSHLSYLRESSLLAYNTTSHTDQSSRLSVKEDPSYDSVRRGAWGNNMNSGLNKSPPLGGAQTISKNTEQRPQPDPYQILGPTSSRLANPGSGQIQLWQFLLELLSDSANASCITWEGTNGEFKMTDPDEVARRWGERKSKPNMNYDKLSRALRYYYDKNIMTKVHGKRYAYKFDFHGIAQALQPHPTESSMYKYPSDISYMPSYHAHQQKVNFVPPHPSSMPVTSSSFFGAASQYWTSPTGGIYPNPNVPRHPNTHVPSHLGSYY
# Summary of the method: (§1)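 Yeast served to express human transcription factors as GST fusions, which were then captured on glutathione beads and labelled with DNA barcodes. Pooled with a tag-only sample, they were incubated with 200 nmole of a 16-mer random double-stranded DNA library for 30 min at room temperature in Tris/NaCl/DTT/glycerol buffer, washed, crosslinked with 0.1% formaldehyde, ligated by proximity, amplified by PCR and sequenced. Dividing each hexamer's read frequency for a factor by its frequency for the tag-only sample gives the binding signal.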
# ELK1 = target: T2, ELK1 (Homo sapiens, UniProt P19419 1-428); settings: protein: recombinant; tags: N-terminal GST; dsDNA, one strand shown
# T2 sequence: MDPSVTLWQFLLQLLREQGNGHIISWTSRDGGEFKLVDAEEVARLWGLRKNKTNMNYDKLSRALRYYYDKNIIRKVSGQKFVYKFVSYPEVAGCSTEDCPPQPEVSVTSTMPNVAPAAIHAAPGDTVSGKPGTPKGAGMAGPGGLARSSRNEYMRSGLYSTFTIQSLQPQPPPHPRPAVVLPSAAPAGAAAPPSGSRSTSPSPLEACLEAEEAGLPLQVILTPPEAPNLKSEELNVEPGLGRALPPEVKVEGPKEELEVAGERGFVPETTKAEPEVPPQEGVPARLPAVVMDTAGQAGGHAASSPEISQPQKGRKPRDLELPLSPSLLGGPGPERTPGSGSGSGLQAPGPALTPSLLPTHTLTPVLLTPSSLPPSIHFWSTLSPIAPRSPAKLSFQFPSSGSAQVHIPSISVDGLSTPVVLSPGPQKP
# Summary of the method: as §1
# GABPA = target: T3, GABPA (Homo sapiens, UniProt Q06546 1-454); settings: protein: recombinant; tags: N-terminal GST; dsDNA, one strand shown
# T3 sequence: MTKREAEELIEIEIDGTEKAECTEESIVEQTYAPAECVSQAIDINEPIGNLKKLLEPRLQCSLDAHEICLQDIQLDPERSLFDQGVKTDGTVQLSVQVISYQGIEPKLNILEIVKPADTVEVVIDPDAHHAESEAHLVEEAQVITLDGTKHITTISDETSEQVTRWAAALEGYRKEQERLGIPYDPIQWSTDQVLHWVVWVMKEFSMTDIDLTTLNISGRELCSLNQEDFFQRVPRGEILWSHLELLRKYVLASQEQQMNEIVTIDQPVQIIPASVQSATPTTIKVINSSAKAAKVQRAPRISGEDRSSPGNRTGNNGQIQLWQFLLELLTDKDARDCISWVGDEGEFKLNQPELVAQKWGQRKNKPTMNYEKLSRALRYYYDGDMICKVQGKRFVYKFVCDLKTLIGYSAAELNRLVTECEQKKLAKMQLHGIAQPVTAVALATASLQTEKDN
# Summary of the method: as §1
# ERG = target: T4, ERG (Homo sapiens, UniProt P11308 1-479); settings: protein: recombinant; tags: N-terminal GST; dsDNA, one strand shown
# T4 sequence: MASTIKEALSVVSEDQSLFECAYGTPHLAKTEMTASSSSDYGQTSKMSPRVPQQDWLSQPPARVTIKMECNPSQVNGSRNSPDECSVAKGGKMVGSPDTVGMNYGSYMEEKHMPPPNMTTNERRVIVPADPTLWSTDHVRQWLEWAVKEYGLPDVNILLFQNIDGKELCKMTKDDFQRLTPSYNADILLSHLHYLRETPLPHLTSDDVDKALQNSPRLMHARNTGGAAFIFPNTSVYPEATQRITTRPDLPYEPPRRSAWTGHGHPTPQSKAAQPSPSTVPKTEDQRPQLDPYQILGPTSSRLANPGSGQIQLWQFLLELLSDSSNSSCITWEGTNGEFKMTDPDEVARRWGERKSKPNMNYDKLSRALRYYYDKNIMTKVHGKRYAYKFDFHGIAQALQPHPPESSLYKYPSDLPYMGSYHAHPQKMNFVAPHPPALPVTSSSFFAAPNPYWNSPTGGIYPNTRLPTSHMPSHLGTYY
# Summary of the method: as §1
# ELF1 = ELF1 (Homo sapiens, UniProt P32519 1-619); settings: protein: recombinant; tags: N-terminal GST; dsDNA, one strand shown
# Chain of ELF1 (P32519 whole entry): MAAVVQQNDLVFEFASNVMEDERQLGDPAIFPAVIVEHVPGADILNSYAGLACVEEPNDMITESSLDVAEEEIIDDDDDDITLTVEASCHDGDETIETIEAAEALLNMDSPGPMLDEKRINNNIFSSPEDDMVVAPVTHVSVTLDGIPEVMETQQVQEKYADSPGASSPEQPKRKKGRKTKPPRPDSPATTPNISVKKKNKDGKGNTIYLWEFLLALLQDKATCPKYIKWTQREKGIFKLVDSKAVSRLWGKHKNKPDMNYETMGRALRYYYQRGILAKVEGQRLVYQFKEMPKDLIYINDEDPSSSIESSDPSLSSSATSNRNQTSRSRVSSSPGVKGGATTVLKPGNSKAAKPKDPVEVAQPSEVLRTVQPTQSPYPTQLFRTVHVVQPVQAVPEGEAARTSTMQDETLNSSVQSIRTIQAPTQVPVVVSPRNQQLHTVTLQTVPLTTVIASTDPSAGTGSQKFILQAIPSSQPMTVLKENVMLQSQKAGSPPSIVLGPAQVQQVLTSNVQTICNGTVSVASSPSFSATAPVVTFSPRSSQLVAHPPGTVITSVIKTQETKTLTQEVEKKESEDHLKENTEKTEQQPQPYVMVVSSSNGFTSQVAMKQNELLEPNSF
# Summary of the method: as §1
# EHF = target: T5, EHF (Homo sapiens, UniProt Q9NZC4 1-300); settings: protein: recombinant; tags: N-terminal GST; dsDNA, one strand shown
# T5 sequence: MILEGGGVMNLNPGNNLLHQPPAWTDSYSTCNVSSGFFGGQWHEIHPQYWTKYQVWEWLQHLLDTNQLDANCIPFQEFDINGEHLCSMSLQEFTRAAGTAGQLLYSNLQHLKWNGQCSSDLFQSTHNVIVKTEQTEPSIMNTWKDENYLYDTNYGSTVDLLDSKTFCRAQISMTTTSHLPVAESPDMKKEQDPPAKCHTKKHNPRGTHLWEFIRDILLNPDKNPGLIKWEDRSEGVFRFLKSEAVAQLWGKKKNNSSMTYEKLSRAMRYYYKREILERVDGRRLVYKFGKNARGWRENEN
# Summary of the method: as §1
# SPI1 = SPI1 (Homo sapiens, UniProt P17947 1-270); settings: protein: recombinant; tags: N-terminal GST; dsDNA, one strand shown
# Summary of the method: as §1
# SPIB = SPIB (Homo sapiens, UniProt Q01892 1-262); settings: protein: recombinant; tags: N-terminal GST; dsDNA, one strand shown
# Chain of SPIB (Q01892 whole entry): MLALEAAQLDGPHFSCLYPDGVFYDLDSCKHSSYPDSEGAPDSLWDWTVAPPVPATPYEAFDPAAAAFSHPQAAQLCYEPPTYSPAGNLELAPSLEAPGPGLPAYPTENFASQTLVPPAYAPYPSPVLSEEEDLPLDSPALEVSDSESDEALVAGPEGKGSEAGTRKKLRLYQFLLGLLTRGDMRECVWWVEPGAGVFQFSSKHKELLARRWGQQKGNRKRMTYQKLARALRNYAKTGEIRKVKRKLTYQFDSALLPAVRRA
# Summary of the method: as §1
# FEV = target: T6, FEV (Homo sapiens, UniProt Q99581 1-238); settings: protein: recombinant; tags: N-terminal GST; dsDNA, one strand shown
# T6 sequence: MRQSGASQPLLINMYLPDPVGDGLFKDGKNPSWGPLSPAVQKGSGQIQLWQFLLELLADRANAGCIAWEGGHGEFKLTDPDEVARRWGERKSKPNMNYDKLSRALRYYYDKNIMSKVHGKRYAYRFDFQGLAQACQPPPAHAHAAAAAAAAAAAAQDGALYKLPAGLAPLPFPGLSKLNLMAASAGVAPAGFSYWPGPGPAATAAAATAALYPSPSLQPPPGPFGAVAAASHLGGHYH
# Summary of the method: as §1
# ETV5 = ETV5 (Homo sapiens, UniProt P41161 1-510); settings: protein: recombinant; tags: N-terminal GST; dsDNA, one strand shown
# Chain of ETV5 (P41161 whole entry): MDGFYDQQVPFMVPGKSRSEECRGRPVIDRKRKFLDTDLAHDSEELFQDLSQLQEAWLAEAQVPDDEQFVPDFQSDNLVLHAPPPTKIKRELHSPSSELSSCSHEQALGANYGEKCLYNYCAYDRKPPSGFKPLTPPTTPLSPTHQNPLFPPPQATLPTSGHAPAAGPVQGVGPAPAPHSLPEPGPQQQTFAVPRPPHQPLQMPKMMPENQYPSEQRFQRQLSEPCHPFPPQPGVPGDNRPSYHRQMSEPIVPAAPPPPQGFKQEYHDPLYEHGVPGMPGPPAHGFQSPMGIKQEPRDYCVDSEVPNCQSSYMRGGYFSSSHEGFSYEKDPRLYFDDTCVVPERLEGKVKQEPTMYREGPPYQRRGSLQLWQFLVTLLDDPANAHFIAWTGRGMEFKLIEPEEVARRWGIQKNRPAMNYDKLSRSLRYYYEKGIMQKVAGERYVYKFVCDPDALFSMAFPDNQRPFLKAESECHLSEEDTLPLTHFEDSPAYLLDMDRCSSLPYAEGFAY
# Summary of the method: as §1
# HSF1 = HSF1 (Homo sapiens, UniProt Q00613 1-529); settings: protein: recombinant; tags: N-terminal GST; chain copies: 3; dsDNA, one strand shown
# Chain of HSF1 (Q00613 whole entry): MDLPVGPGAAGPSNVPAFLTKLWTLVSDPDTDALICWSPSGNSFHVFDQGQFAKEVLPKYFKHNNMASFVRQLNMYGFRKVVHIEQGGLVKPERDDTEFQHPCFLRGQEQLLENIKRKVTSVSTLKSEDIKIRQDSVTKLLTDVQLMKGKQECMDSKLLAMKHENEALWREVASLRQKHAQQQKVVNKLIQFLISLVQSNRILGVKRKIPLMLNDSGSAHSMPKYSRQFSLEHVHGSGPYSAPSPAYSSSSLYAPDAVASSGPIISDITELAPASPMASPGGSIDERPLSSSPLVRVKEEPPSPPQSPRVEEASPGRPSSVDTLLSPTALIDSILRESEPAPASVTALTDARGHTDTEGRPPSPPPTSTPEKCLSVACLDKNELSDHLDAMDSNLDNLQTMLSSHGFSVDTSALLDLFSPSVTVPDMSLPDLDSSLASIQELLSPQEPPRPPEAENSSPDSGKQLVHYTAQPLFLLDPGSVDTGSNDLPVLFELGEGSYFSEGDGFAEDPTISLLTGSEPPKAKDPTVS
# Summary of the method: as §1
# SPIC = target: T7, SPIC (Homo sapiens, UniProt Q8N5J4 1-248); settings: protein: recombinant; tags: N-terminal GST; dsDNA, one strand shown
# T7 sequence: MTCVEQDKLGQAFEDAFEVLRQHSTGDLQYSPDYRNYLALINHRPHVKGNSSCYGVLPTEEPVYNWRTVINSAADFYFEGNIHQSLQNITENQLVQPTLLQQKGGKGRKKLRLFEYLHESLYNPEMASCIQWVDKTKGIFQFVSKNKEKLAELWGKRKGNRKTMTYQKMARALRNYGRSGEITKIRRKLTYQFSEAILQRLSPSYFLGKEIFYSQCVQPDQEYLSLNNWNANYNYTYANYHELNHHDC
# Summary of the method: as §1
# ELF4 = ELF4 (Homo sapiens, UniProt Q99607 1-663); settings: protein: recombinant; tags: N-terminal GST; dsDNA, one strand shown
# Chain of ELF4 (Q99607 whole entry): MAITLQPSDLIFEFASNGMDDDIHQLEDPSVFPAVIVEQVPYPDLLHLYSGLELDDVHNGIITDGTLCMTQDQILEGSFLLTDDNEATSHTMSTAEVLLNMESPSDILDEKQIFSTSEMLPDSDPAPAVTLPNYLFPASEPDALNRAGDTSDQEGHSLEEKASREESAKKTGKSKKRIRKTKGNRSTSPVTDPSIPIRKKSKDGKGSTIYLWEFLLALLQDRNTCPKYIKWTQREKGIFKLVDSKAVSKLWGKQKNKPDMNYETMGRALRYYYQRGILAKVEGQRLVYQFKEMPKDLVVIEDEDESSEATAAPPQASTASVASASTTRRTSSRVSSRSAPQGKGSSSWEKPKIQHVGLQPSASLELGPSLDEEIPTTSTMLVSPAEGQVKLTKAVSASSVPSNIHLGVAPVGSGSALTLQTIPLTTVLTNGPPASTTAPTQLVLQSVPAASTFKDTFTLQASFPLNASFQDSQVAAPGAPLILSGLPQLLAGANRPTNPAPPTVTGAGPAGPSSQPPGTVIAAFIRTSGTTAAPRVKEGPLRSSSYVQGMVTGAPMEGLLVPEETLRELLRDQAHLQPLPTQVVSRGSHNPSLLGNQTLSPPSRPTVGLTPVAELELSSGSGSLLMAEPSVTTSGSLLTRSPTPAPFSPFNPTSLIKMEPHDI
# Summary of the method: as §1
# ELK4 = target: T8, ELK4 (Homo sapiens, UniProt P28324-2 1-405); settings: protein: recombinant; tags: N-terminal GST; dsDNA, one strand shown
# T8 sequence: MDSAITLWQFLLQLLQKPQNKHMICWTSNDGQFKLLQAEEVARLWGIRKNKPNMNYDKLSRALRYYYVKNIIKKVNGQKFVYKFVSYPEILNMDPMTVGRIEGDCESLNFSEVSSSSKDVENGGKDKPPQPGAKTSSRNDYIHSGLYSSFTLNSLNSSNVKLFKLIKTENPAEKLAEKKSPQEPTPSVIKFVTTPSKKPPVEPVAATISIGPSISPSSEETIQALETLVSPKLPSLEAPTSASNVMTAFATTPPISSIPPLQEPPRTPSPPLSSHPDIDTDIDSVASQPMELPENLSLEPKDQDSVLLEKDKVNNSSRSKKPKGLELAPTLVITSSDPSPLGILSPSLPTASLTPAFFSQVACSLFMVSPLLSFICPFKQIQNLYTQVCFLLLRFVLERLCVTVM
# Summary of the method: as §1
# ELF3 = target: T9, ELF3 (Homo sapiens, UniProt P78545 1-371); settings: protein: recombinant; tags: N-terminal GST; dsDNA, one strand shown
# T9 sequence: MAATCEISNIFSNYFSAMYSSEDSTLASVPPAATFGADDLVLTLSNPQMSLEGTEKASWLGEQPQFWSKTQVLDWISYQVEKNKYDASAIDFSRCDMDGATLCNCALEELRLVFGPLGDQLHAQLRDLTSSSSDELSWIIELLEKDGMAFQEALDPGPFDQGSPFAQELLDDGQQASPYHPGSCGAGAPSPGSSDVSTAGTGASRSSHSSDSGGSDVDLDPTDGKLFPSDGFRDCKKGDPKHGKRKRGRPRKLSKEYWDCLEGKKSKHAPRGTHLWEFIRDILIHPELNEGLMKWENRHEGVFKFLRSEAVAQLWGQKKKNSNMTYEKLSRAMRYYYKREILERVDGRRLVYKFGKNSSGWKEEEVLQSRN
# Summary of the method: as §1
# ETV1 = ETV1 (Homo sapiens, UniProt P50549 1-477); settings: protein: recombinant; tags: N-terminal GST; dsDNA, one strand shown
# Chain of ETV1 (P50549 whole entry): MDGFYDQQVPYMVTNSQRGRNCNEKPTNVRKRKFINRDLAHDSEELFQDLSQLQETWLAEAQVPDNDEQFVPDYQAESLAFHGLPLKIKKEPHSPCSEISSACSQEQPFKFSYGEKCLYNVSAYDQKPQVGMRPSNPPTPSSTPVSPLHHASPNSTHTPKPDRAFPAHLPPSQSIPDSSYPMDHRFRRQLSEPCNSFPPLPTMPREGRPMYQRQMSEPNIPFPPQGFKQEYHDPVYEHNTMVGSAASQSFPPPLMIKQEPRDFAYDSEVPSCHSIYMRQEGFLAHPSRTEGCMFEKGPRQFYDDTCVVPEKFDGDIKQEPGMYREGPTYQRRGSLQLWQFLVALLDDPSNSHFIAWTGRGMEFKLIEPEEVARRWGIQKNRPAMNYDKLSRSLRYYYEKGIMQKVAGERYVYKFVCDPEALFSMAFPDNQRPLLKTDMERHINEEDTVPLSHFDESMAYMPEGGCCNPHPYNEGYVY
# Summary of the method: as §1
sequence,measurement,setting,value
TGCGCA,binding signal,FLI1,"1.17 fold enrichment (6-mer frequency, TF over GST control)"
same,binding signal,ELK1,"1.07 fold enrichment (6-mer frequency, TF over GST control)"
same,binding signal,GABPA,"1.07 fold enrichment (6-mer frequency, TF over GST control)"
same,binding signal,ERG,"1.07 fold enrichment (6-mer frequency, TF over GST control)"
same,binding signal,ELF1,"1.14 fold enrichment (6-mer frequency, TF over GST control)"
same,binding signal,EHF,"1.16 fold enrichment (6-mer frequency, TF over GST control)"
same,binding signal,SPI1,"1.08 fold enrichment (6-mer frequency, TF over GST control)"
same,binding signal,SPIB,"1.02 fold enrichment (6-mer frequency, TF over GST control)"
same,binding signal,FEV,"1.14 fold enrichment (6-mer frequency, TF over GST control)"
same,binding signal,ETV5,"1.12 fold enrichment (6-mer frequency, TF over GST control)"
same,binding signal,HSF1,"1.07 fold enrichment (6-mer frequency, TF over GST control)"
same,binding signal,SPIC,"1.15 fold enrichment (6-mer frequency, TF over GST control)"
same,binding signal,ELF4,"1.09 fold enrichment (6-mer frequency, TF over GST control)"
same,binding signal,ELK4,"1.12 fold enrichment (6-mer frequency, TF over GST control)"
same,binding signal,ELF3,"1.06 fold enrichment (6-mer frequency, TF over GST control)"
same,binding signal,ETV1,"1.07 fold enrichment (6-mer frequency, TF over GST control)"
